Hits are enriched below; roughly 12% of the tested compounds scored in any of these assays.
ROMK primary: modulates human ROMK potassium channel activity. P48048. Tet-inducible ROMK, thallium flux fluorescence; actives lie on both sides. B-score at 10 µM. 130,000 tested, 2% active. AID 1918;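 active = signal ratio slope over the read window, or its plate-corrected B-score, at least 3 SD from the plate mean, either direction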;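 also: B-score of the F/F0 ratio slope over 7 to 12 s after thallium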
WT yeast gro inh: growth inhibition of WT yeast, mitochondrial fusion screen; mitochondrial fusion phenotypic screen, WT strain; inhibition, % at 10 µM; 190,000 tested, 2.1% active; AID 1362; in the data active = inhibition above about 58%; tested in S. cerevisiae
Calpain2 inh: calpain II (pig) inhibition; purified calpain II, fluorogenic peptide substrate, 30 min; inhibition, % at 16 µM; 220,000 tested, 0.37% active;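 active = inhibition above about 50%, limit read from the data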
KCC2 mod: modulates chloride dependent transport by human KCC2 | 190,000 tested, 2.2% active | Q9H2X9 | KCC2 cells, thallium flux FluoZin-2 fluorescence | B-score of Tl+ flux slope (higher = more flux/activation; lower = inhibition) at 10 µM | AID 1456;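 active = thallium flux slope and its plate-corrected score both differing from the plate sample mean at a set confidence after two filtering rounds, in either direction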;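 also: slope of fluorescence scaled to starting intensity during 10 to 20 s after thallium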
Target sequence (Q9H2X9 whole entry, looked up): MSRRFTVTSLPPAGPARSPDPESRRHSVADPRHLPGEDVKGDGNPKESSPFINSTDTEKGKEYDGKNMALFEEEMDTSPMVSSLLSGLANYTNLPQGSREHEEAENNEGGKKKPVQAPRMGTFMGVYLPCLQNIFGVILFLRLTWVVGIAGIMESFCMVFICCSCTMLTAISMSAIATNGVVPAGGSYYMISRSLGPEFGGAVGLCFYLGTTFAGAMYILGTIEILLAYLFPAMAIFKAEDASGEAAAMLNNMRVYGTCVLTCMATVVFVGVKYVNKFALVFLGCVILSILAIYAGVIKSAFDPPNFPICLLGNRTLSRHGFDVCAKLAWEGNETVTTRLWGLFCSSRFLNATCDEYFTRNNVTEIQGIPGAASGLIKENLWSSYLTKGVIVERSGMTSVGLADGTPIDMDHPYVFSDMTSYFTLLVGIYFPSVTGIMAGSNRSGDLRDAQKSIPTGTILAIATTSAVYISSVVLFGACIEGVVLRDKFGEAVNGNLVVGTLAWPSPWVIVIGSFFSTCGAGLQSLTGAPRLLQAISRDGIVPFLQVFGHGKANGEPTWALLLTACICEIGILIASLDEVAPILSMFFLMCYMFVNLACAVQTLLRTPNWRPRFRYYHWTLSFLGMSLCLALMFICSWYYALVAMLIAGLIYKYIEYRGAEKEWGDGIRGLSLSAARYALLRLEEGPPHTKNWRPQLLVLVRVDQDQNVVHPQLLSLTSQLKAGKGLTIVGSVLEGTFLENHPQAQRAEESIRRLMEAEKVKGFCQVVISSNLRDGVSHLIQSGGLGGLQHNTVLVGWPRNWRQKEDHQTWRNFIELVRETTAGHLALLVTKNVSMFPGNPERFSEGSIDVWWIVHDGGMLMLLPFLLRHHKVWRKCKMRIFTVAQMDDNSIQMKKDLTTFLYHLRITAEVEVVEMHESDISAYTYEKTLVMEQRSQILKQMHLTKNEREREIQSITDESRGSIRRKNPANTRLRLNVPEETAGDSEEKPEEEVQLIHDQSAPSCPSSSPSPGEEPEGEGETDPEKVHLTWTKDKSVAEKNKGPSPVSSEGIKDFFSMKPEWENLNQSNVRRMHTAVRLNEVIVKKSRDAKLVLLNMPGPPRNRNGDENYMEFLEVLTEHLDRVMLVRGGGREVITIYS
Lmaj promast: Leishmania major promastigote growth inhibition. Leishmania major promastigotes, resazurin fluorescence viability. inhibition, % at 10 µM. 200,000 tested, 9% active; in the data active = inhibition above about 50%;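 also: promastigotes grown with compound for 44 hours at 28 °C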
Large screens that a line does not name were inactive.

FC(F)(F)c1cccc(Cc2noc(CN3CCCC(CN4CCCC4)C3)n2)c1 (stereo not drawn)	none (no result: KCC2 mod)
CCn1c(=O)c(=O)[nH]c2cc(C(=O)NC3CCCC3)ccc21	none
COc1cc(CNc2nc(C)c([N+](=O)[O-])c(C)c2C#N)cc(OC)c1	Calpain2 inh 65.8 (no result: ROMK primary)
CCc1ccc(C2=NN(CCC(=O)NC3CC3)C(=O)CC2)cc1	none
N#CC1(Cc2ccccc2)c2ccccc2C=CN1C(=O)c1ccccc1 (stereo not drawn)	Lmaj promast 82.2
COc1ccc(S(=O)(=O)Cc2ccc(C(=O)NCCCN(C)c3ccccc3)o2)cc1	none
COC(=O)C(Cc1ccc(OC(=O)c2ccc(C(F)(F)F)cc2)cc1)N1Cc2ccccc2C1=O (stereo not drawn)	Calpain2 inh 70.9 (no result: ROMK primary)
Cc1ccccc1OCCC(=O)Nc1ccc(F)c(Cl)c1	Lmaj promast 68
CN(C)/C=C/C(=O)c1ccc(Br)s1	none
Cc1ccc(CNC(=O)CCCCn2c(=O)[nH]c3ccsc3c2=O)cc1	none
CNC(=O)C(=O)NCC1OCCCN1S(=O)(=O)c1cccs1 (stereo not drawn)	none
O=C(NNC(=S)Nc1ccc(Cl)c(Cl)c1)c1cccc([N+](=O)[O-])c1	ROMK primary 3, KCC2 mod -5.4 (no result: WT yeast gro inh, Lmaj promast)
Cn1c(=O)c(NC2CCCCC2)c2c3c(cccc31)C(=O)c1ccccc1-2	WT yeast gro inh 59 (no result: ROMK primary)
Cc1cc(C2=NNC(=NC3CC3)SC2)c(C)n1Cc1ccco1	none (no result: ROMK primary)
COc1cc(/C=N/n2c(-c3ccc4c(c3)NC(=O)CO4)csc2=Nc2cccc(C)c2)ccc1O	Lmaj promast 91.6
C=CCN(C(=O)c1cccc(S(=O)(=O)N2CCN(C)CC2)c1)c1nc(-c2ccccc2)cs1	WT yeast gro inh 59
O=C(N/N=C/c1ccccc1[N+](=O)[O-])c1ccc2c(c1)OCCO2	none (no result: ROMK primary, WT yeast gro inh, KCC2 mod, Lmaj promast)
Cc1ccc2nsnc2c1N(S(C)(=O)=O)S(C)(=O)=O	none
Cc1nccc(-c2cccc(NC(=O)c3ccccc3Cl)c2)n1	none (no result: WT yeast gro inh, Lmaj promast)
CC(Oc1ccccc1)C(=O)NNC(=O)c1ccccn1 (stereo not drawn)	Lmaj promast 79
CC1(C)Cc2nc3nc(SCC(=O)Nc4ccccc4)nc(N)c3cc2CO1	none
CCCCNc1c2c3c(cccc3n(C)c1=O)C(=O)c1ccccc1-2	WT yeast gro inh 64 (no result: ROMK primary)
CCn1ncc([N+](=O)[O-])c1C(=O)n1nc(C)cc1C	none (no result: ROMK primary)
C=CCOc1ccc(C2C(C#N)=C(N)N(Nc3ccccc3)C3=C2C(=O)CCC3)cc1OC (stereo not drawn)	Lmaj promast 96.2
COCCCNC(=O)C(=O)NCCCOC(C)C	none (no result: ROMK primary, KCC2 mod)
CCNS(=O)(=O)c1ccc(NC(=O)Cc2ccc(F)cc2)cc1	none (no result: ROMK primary)
O=C(Cn1nnc(-c2ccc(CN3CCOCC3)cc2)n1)N1CCCc2ccccc21	Lmaj promast 84 (no result: ROMK primary, KCC2 mod)
S=C(c1ccc(-c2ccc(Br)cc2)o1)N1CCCCC1	none
Cc1cccc(NC(=S)NNC(=O)c2ccc(O)cc2O)c1C	Lmaj promast 71.3
CCOc1ccccc1CNc1ccc(O)cc1	none
COc1ccc(CN(CC2CCC(C(=O)O)CC2)C(=S)Nc2cc(C)ccc2C)cc1 (stereo not drawn)	none
Cc1cc(C(=O)C(C)OC(=O)C2=NNC(=O)CC2)c(C)n1-c1ccc(OC(F)F)cc1 (stereo not drawn)	Lmaj promast 99
CC(=O)O/N=C/c1c(N2CCOCC2)n(C)c2ccccc12	Lmaj promast 99 (no result: ROMK primary)
COc1ccc(NC(=O)CSc2nccn2C)cc1S(N)(=O)=O	none
CCOc1cc(/C=C2\NC(=S)N(c3c(C)n(C)n(-c4ccccc4)c3=O)C2=O)ccc1O	none (no result: ROMK primary)
COCCNC(=O)CN1CCC(NC(=O)c2ccco2)CC1	none
N/C(=N\OC(=O)Cc1ccc(-c2ccccc2)cc1)c1ccccn1	WT yeast gro inh 62
O=C(CC(SCCO)c1ccc2c(c1)OCO2)c1ccco1 (stereo not drawn)	Lmaj promast 56 (no result: ROMK primary, KCC2 mod)
CCOC(=O)C(=O)Nc1cc([N+](=O)[O-])ccc1C	none (no result: ROMK primary)
CCNC(=S)Nc1cccc(F)c1C	none
COc1ccccc1CNC(=O)c1ccc(-c2ccccc2Cl)o1	none
CCn1nc2cc(C(=O)NCC34CC5CC(CC(C5)C3)C4)ccc2c1OC	Lmaj promast 51
Cc1ccc(-n2nc3ccc(NC(=O)/C=C/c4ccco4)cc3n2)cc1	Lmaj promast 60
COc1cccc(C2C(C#N)=C(N)N(c3ncn[nH]3)C3=C2C(=O)CCC3)c1 (stereo not drawn)	none
CC(=O)C1=C(C)NC(SCC(N)=O)=C(C#N)C1CC(C)C (stereo not drawn)	none
CC(/C=C1\SC(=S)N(NC(=O)c2cccc(O)c2)C1=O)=C\c1ccccc1	WT yeast gro inh 86
COc1ccc(NC(=O)c2cncc(Br)c2)cc1S(=O)(=O)N1CCCCC1	Lmaj promast 73.0 (no result: ROMK primary)
O=C(CCn1c(=S)oc2ccccc21)NC1CCCCCC1	none (no result: ROMK primary, WT yeast gro inh, Lmaj promast)
COc1cc(OC)c2c(c1)C(=O)c1cc(OC)cc(OC)c1C2=O	WT yeast gro inh 87 (no result: ROMK primary)
COc1ccc(NC(=O)CN(C)CC(=O)Nc2ccc(Cl)cc2F)cc1	none
Cc1nc(C(=O)NCc2ccccc2)sc1C1(C)CC(c2ccccc2)=NO1 (stereo not drawn)	none (no result: ROMK primary, WT yeast gro inh, Lmaj promast)
O=C(NCc1ccccc1)C1=C[C@H](C2CC2)C[C@H](OCCCCO)O1	none (no result: ROMK primary)
O=C(CNC(=O)c1ccc(N2C(=O)c3ccccc3C2=O)cc1)OCC(=O)c1cccc2ccccc12	Lmaj promast 62
CCOc1ccc(-c2nc(-c3ccncc3)no2)cc1OCC	Lmaj promast 89 (no result: KCC2 mod)
O=C(CSc1nnc(-c2ccncc2)n1Cc1ccco1)OC1CCCCC1	Lmaj promast 81.3 (no result: KCC2 mod)
CN1C(=O)C(/C(N)=N/NC(=O)c2ccccc2)C2CC1(C)Oc1ccccc12 (stereo not drawn)	none
Cn1c(=O)n(C)c2cc([N+](=O)[O-])c(N3CCN(S(=O)(=O)c4ccc(C(C)(C)C)cc4)CC3)cc21	WT yeast gro inh 74, Lmaj promast 70 (no result: ROMK primary, KCC2 mod)
COc1ccc(/C=N/n2c(N)nc(-c3ccccc3)c2-c2ccccc2)cc1	Lmaj promast 56.6 (no result: ROMK primary)
Cc1cccc(NC(=S)NC2CC3CCCC(C2)N3CC(C)C)c1C (stereo not drawn)	Lmaj promast 89
C=CCC(COCc1ccccc1)NS(=O)(=O)c1ccccc1Br (stereo not drawn)	none (no result: ROMK primary, WT yeast gro inh, Lmaj promast)
Cc1cccc(Nc2nc(N)c([N+](=O)[O-])c(NCCO)n2)c1	none (no result: ROMK primary, WT yeast gro inh, Lmaj promast)
CCCNC(=O)Cn1c(=O)/c(=C\c2ccc(-c3cccc([N+](=O)[O-])c3)o2)s/c1=C\C(=O)C(C)(C)C	Lmaj promast 63 (no result: ROMK primary)
CC1=CC(C)(C)N(S(=O)(=O)c2ccc(C)cc2)c2cc(C)ccc21	WT yeast gro inh 76, Lmaj promast 99
CC(=O)c1ccc(OCc2cc([N+](=O)[O-])cc3c2OCOC3)cc1	Lmaj promast 75
O=C(Nc1ccc(Cl)c(Cl)c1)O/N=C/c1ccncc1	WT yeast gro inh 74 (no result: ROMK primary)

Source: PubChem
